# Measured values reported in the supplement of paper PMC10849652.
# Targets with a hit are over-represented here; the source holds about 8,800 in all. About 0.5% of all pairs of compound and target were hits.
# Compound: CCN(CCCOc1ccc2c(Nc3cc(CC(=O)Nc4cccc(F)c4)[nH]n3)ncnc2c1)CCOP(=O)(O)O [barasertib]
# Assay: log2 fold change, soluble protein after heating vs DMSO (PISA); higher = thermal stabilisation; K562 lysate, 10 uM; active = over 0.2 and 3.5 SD of the protein, either way, in both replicates (recomputed)
# Summary of the method: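 Thermal stability, expressed as log-two fold change relative to solvent controls, is given from duplicates. Crude K562 extract in PBS pH 7.4 with 1 mM MgCl2, at 1 mg/mL protein, was treated with 10 μM compound for 30 min and heated in aliquots for 3 min across 48°C-58°C. After pooling, adjustment to 0.5% NP-40 at 4°C and centrifugation at 21,000xg for 90 min, supernatant protein was measured by TMTpro 16plex LC-MS/MS with channel sums equalised.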
# Chain of UniProt Q8IY22 (Q8IY22 whole entry, looked up): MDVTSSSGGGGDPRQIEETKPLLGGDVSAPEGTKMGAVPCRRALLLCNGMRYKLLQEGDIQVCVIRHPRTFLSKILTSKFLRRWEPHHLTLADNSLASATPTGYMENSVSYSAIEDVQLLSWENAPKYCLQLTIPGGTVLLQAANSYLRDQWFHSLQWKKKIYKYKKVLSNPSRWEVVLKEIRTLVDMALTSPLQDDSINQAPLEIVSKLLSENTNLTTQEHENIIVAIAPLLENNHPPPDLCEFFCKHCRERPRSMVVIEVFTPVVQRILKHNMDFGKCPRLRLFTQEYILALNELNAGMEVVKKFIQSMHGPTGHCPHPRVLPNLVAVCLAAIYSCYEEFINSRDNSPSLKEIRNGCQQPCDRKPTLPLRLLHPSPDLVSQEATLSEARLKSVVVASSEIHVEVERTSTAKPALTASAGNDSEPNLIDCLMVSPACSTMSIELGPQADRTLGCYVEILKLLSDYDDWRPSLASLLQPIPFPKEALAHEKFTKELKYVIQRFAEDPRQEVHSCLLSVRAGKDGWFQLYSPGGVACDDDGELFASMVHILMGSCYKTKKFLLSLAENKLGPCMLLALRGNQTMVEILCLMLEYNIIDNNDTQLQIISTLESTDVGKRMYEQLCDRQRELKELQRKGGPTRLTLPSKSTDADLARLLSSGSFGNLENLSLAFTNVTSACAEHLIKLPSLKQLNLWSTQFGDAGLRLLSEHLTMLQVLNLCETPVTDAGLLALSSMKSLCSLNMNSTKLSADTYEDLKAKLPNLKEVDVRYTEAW
# Chain of UniProt Q9Y2V7 (Q9Y2V7 whole entry, looked up): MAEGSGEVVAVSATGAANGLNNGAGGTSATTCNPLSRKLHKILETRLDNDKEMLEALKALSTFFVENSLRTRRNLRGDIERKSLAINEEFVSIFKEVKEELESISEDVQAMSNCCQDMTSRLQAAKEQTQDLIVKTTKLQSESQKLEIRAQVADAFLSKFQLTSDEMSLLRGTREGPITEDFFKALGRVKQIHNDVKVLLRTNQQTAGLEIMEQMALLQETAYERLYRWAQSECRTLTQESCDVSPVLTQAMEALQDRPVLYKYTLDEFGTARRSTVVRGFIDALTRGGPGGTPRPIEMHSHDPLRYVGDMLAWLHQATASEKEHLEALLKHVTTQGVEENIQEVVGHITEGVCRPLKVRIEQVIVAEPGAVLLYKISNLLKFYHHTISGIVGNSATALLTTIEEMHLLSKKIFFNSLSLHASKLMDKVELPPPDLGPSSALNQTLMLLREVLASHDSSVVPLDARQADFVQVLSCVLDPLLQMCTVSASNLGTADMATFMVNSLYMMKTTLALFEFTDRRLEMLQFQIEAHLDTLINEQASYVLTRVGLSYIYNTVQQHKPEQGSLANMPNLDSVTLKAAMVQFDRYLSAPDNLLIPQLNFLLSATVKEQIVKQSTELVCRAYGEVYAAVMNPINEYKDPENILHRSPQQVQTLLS
# Chain of UniProt Q9UP83 (Q9UP83 whole entry, looked up): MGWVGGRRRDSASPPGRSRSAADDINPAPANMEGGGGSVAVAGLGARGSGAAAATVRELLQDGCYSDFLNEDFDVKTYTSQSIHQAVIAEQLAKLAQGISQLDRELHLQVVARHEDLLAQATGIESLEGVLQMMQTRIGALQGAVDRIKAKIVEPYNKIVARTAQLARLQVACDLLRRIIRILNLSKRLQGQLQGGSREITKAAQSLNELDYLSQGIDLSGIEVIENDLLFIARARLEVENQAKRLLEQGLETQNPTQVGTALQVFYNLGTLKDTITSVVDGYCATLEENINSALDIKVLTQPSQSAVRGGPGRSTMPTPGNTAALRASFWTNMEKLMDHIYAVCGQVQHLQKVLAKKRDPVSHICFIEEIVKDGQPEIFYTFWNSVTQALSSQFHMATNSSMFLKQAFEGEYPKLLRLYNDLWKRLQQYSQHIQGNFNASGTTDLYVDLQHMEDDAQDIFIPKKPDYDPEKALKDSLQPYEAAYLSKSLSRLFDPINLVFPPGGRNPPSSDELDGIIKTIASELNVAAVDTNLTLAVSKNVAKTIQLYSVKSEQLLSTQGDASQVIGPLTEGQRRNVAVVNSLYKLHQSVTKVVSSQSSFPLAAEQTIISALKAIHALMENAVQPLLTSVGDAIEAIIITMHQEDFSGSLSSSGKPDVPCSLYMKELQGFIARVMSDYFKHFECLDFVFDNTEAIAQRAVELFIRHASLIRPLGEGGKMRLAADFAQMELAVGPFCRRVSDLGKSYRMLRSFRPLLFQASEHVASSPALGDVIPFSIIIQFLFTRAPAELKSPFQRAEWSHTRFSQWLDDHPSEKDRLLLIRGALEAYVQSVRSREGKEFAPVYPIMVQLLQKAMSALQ
# Chain of UniProt O75534 (O75534 whole entry, looked up): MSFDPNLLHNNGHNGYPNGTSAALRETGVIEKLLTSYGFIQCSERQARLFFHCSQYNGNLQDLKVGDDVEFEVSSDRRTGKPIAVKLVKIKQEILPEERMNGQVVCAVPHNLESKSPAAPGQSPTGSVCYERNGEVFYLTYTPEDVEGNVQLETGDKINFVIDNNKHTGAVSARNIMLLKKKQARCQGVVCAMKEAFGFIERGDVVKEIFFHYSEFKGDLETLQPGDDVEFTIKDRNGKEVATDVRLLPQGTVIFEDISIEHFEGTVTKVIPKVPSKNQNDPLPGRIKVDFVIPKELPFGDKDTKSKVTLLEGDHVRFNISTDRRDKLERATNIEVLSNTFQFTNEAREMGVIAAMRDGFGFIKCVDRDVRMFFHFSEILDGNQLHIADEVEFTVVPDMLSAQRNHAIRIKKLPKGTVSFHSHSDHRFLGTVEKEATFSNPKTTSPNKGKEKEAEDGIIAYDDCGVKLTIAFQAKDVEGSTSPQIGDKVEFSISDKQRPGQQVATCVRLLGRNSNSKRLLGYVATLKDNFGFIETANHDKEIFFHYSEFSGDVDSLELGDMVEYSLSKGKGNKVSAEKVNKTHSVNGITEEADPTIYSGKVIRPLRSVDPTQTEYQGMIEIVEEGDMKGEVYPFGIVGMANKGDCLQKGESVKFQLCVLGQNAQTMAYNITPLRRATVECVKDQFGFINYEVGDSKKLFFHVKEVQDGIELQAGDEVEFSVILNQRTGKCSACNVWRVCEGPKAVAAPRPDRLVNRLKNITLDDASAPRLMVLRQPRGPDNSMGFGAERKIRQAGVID
# Chain of UniProt Q8WYQ5 (Q8WYQ5 whole entry, looked up): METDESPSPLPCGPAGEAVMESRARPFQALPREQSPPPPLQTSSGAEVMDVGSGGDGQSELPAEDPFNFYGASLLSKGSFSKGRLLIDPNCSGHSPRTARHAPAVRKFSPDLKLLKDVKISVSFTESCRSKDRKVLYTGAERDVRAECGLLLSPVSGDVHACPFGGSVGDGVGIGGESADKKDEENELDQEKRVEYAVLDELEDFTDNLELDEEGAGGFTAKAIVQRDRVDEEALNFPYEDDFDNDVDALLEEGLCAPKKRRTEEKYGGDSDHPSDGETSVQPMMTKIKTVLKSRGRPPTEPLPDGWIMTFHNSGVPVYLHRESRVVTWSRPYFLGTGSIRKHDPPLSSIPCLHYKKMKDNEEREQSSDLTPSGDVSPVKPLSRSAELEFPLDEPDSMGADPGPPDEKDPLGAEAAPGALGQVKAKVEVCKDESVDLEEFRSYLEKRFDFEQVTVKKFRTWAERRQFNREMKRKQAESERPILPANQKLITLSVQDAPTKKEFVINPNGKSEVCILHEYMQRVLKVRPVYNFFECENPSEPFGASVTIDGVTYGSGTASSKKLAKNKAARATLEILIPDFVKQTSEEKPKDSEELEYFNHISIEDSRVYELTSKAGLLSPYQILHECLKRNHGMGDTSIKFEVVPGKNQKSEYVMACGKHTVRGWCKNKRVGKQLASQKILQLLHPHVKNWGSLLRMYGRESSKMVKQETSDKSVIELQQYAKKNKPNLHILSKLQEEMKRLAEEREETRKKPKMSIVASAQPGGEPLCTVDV
# Chain of UniProt Q9UHD1 (Q9UHD1 whole entry, looked up): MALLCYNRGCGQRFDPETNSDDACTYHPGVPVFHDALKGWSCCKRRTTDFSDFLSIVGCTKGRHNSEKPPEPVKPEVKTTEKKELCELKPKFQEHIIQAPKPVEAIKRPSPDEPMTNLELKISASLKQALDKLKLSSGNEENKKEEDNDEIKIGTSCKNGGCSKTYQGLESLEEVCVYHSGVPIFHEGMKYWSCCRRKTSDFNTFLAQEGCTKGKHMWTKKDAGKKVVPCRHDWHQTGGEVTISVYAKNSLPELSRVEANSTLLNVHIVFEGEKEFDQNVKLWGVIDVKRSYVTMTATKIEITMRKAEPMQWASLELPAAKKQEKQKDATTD
# Chain of UniProt P04080 (P04080 whole entry, looked up): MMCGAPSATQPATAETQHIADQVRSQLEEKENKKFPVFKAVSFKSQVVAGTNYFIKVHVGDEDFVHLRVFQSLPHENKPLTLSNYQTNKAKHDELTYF
# Chain of UniProt Q9NZN8 (Q9NZN8 whole entry, looked up): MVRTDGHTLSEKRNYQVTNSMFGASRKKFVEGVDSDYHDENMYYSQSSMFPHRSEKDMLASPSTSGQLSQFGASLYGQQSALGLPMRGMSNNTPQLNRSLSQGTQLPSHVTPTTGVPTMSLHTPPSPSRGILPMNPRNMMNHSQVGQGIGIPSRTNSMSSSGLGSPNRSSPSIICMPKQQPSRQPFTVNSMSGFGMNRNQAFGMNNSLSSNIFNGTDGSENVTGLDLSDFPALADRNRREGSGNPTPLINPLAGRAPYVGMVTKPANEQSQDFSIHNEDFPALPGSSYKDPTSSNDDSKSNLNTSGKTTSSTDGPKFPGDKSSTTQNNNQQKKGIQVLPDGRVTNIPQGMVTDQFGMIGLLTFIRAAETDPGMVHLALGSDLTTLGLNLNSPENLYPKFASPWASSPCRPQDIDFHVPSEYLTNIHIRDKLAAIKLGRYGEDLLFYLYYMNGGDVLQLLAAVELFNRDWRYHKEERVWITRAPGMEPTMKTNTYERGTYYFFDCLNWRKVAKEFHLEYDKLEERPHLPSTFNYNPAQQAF
# Chain of UniProt P61923 (P61923 whole entry, looked up): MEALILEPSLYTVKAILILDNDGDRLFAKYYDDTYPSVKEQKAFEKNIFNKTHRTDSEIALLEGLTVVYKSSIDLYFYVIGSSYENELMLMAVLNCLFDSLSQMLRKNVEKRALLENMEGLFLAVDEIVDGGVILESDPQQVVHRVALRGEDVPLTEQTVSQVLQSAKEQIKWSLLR
row,Target,log2 fold change
1,CKM (UniProt P06732),-0.018 (inactive)
2,CMIP (UniProt Q8IY22),0.04 (inactive)
3,COG6 (UniProt Q9Y2V7),0.072 (inactive)
4,DGCR8 (UniProt Q8WYQ5),0.062 (inactive)
5,COPZ1 isoform 4 (UniProt P61923),0.111 (inactive)
6,DENND6A (UniProt Q8IWF6),0.066 (inactive)
7,CKAP5 (UniProt Q14008),0.003 (inactive)
8,CNOT2 (UniProt Q9NZN8),0.065 (inactive)
9,COL6A5 (UniProt A8TX70),0.09 (inactive)
10,DCP1A (UniProt Q9NPI6),-0.066 (inactive)
11,COG2 (UniProt Q14746),0.077 (inactive)
12,DEF6 (UniProt Q9H4E7),-0.05 (inactive)
13,CSDE1 isoform 4 (UniProt O75534),0.01 (inactive)
14,CNOT6L (UniProt Q96LI5),0.065 (inactive)
15,DHRS11 (UniProt Q6UWP2),0 (inactive)
16,DNAJC1 (UniProt Q96KC8),0.053 (inactive)
17,DOCK7 (UniProt Q96N67),0.027 (inactive)
18,CTNND1 isoform 3 (UniProt O60716),0.036 (inactive)
19,CHUK (UniProt O15111),0.059 (inactive)
20,COG5 isoform 2 (UniProt Q9UP83),-0.116 (inactive)
21,CSTB (UniProt P04080),0.077 (inactive)
22,CHORDC1 (UniProt Q9UHD1),-0.029 (inactive)
23,CSTF2 (UniProt P33240),0.27 (active)
